# Laboratory results from paper PMC8384837, “Expanding the binding specificity for RNA recognition by a PUF domain”.
# Tests used:
# Assay in all cases: yeast three-hybrid, YBZ-1, SC-Leu-His + 0.5 mM 3-AT, 4 days
# Conditions in all cases: tags: N-Gal4 AD-HA kept; label: inside an RPR1-promoter hybrid RNA with tandem MS2 sites; ssRNA
# [1] = molecular target: PUM1 PUF domain R8-LYF (Homo sapiens, UniProt Q14671 828-1176, N1122L;Q1126F)
# Method in brief: (§1)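 Matching RNA elements and Pumilio-1 PUF domain libraries, randomized at the three base-contacting residues of every repeat, were co-expressed from a centromeric plasmid in strain YBZ-1 (LexA–MS2 coat fusion, HIS3 reporter). The repeat regions were PCR-amplified and Illumina-sequenced from cells grown four days on SC-Leu (input) or SC-Leu-His + 0.5 mM 3-AT (selection). The interaction score is the log change in variant frequency from input to selection. It is computed in log2, with a pseudocount of 1 for absent variants.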
# [2] = molecular target: PUM1 PUF domain R8-HWP (Homo sapiens, UniProt Q14671 828-1176, N1122H;Y1123W;Q1126P)
# Method in brief: as §1
# [3] = molecular target: PUM1 PUF domain R2-LIM (Homo sapiens, UniProt Q14671 828-1176, N899L;Y900I;Q903M)
# Method in brief: as §1
# [4] = molecular target: PUM1 PUF domain R3-IWY (Homo sapiens, UniProt Q14671 828-1176, C935I;R936W;Q939Y)
# Method in brief: as §1
# [5] = molecular target: PUM1 PUF domain R1-RRI (Homo sapiens, UniProt Q14671 828-1176, S863R;Q867I)
# Method in brief: as §1
# [6] = molecular target: PUM1 PUF domain R1-IWR (Homo sapiens, UniProt Q14671 828-1176, S863I;R864W;Q867R)
# Method in brief: as §1
# [7] = molecular target: PUM1 PUF domain R5-HHH (Homo sapiens, UniProt Q14671 828-1176, C1007H;R1008H;Q1011H)
# Method in brief: as §1
# [8] = molecular target: PUM1 PUF domain R5-QHV (Homo sapiens, UniProt Q14671 828-1176, C1007Q;R1008H;Q1011V)
# Method in brief: as §1
# [9] = molecular target: PUM1 PUF domain R2-VFQ R3-THE R4-TFR (Homo sapiens, UniProt Q14671 828-1176, N899V;Y900F;C935T;R936H;Q939E;N971T;H972F;Q975R)
# Method in brief: as §1
# [10] = molecular target: PUM1 PUF domain R5-TEE (Homo sapiens, UniProt Q14671 828-1176, C1007T;R1008E;Q1011E)
# Method in brief: as §1
# PUM1 PUF domain R3-IWY, sequence (Q14671 828-1176 C935I/R936W/Q939Y): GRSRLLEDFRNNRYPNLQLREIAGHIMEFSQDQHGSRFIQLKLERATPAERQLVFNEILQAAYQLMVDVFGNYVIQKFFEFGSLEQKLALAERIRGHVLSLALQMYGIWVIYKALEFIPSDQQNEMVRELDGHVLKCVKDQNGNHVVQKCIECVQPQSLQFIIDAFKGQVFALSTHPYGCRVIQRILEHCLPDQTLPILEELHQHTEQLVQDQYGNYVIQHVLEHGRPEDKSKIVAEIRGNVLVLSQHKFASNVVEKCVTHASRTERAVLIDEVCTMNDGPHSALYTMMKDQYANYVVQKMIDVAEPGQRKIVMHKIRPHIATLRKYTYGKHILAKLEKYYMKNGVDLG
# PUM1 PUF domain R1-IWR, sequence (Q14671 828-1176 S863I/R864W/Q867R): as the sequence (Q14671 828-1176 C935I/R936W/Q939Y) above, with S36I, R37W, Q40R, I108C, W109R, Y112Q counted along it
# PUM1 PUF domain R8-LYF, sequence (Q14671 828-1176 N1122L/Q1126F): as the sequence (Q14671 828-1176 C935I/R936W/Q939Y) above, with I108C, W109R, Y112Q, N295L, Q299F counted along it
# PUM1 PUF domain R5-HHH, sequence (Q14671 828-1176 C1007H/R1008H/Q1011H): as the sequence (Q14671 828-1176 C935I/R936W/Q939Y) above, with I108C, W109R, Y112Q, C180H, R181H, Q184H counted along it
# PUM1 PUF domain R2-VFQ R3-THE R4-TFR, sequence (Q14671 828-1176 N899V/Y900F/C935T/R936H/Q939E/N971T/H972F/Q975R): as the sequence (Q14671 828-1176 C935I/R936W/Q939Y) above, with N72V, Y73F, I108T, W109H, Y112E, N144T, H145F, Q148R counted along it
# PUM1 PUF domain R5-TEE, sequence (Q14671 828-1176 C1007T/R1008E/Q1011E): as the sequence (Q14671 828-1176 C935I/R936W/Q939Y) above, with I108C, W109R, Y112Q, C180T, R181E, Q184E counted along it
# PUM1 PUF domain R8-HWP, sequence (Q14671 828-1176 N1122H/Y1123W/Q1126P): as the sequence (Q14671 828-1176 C935I/R936W/Q939Y) above, with I108C, W109R, Y112Q, N295H, Y296W, Q299P counted along it
# PUM1 PUF domain R1-RRI, sequence (Q14671 828-1176 S863R/Q867I): as the sequence (Q14671 828-1176 C935I/R936W/Q939Y) above, with S36R, Q40I, I108C, W109R, Y112Q counted along it
# PUM1 PUF domain R2-LIM, sequence (Q14671 828-1176 N899L/Y900I/Q903M): as the sequence (Q14671 828-1176 C935I/R936W/Q939Y) above, with N72L, Y73I, Q76M, I108C, W109R, Y112Q counted along it
# PUM1 PUF domain R5-QHV, sequence (Q14671 828-1176 C1007Q/R1008H/Q1011V): as the sequence (Q14671 828-1176 C935I/R936W/Q939Y) above, with I108C, W109R, Y112Q, C180Q, R181H, Q184V counted along it
sequence,measurement,setting,value
GGCUAGAACUAGUGGAUCCCCCGGCGCCCGGCGGCUCGAGCCCGGGUAAGCGUAAAUAGUCUGCAUGCCGCCGGGCGCCAUGCCUGCAGGUCGACUCUAGAAAACAUG,binding signal,[1],2.3 log2 enrichment (interaction score)
same,binding signal,[2],5.59 log2 enrichment (interaction score)
GGCUAGAACUAGUGGAUCCCCCGGCGCCCGGCGGCUCGAGCCCGGGUAAGUGUAAAGAGUCUGCAUGCCGCCGGGCGCCAUGCCUGCAGGUCGACUCUAGAAAACAUG,binding signal,[3],3.94 log2 enrichment (interaction score)
GGCUAGAACUAGUGGAUCCCCCGGCGCCCGGCGGCUCGAGCCCGGGUAAGUGUAAGUAGUCUGCAUGCCGCCGGGCGCCAUGCCUGCAGGUCGACUCUAGAAAACAUG,binding signal,[4],1.76 log2 enrichment (interaction score)
GGCUAGAACUAGUGGAUCCCCCGGCGCCCGGCGGCUCGAGCCCGGGUAAGUGUAAUUAGUCUGCAUGCCGCCGGGCGCCAUGCCUGCAGGUCGACUCUAGAAAACAUG,binding signal,[4],3.36 log2 enrichment (interaction score)
GGCUAGAACUAGUGGAUCCCCCGGCGCCCGGCGGCUCGAGCCCGGGUAAGUGUAAAUCGUCUGCAUGCCGCCGGGCGCCAUGCCUGCAGGUCGACUCUAGAAAACAUG,binding signal,[5],3.61 log2 enrichment (interaction score)
same,binding signal,[6],2.56 log2 enrichment (interaction score)
GGCUAGAACUAGUGGAUCCCCCGGCGCCCGGCGGCUCGAGCCCGGGUAAGUGUAAAUUGUCUGCAUGCCGCCGGGCGCCAUGCCUGCAGGUCGACUCUAGAAAACAUG,binding signal,[6],1.52 log2 enrichment (interaction score)
GGCUAGAACUAGUGGAUCCCCCGGCGCCCGGCGGCUCGAGCCCGGGUAAGUGUUAAUAGUCUGCAUGCCGCCGGGCGCCAUGCCUGCAGGUCGACUCUAGAAAACAUG,binding signal,[7],5.29 log2 enrichment (interaction score)
same,binding signal,[8],3.88 log2 enrichment (interaction score)
GGCUAGAACUAGUGGAUCCCCCGGCGCCCGGCGGCUCGAGCCCGGGUAAGUGUACGAAGUCUGCAUGCCGCCGGGCGCCAUGCCUGCAGGUCGACUCUAGAAAACAUG,binding signal,[9],3.9 log2 enrichment (interaction score)
GGCUAGAACUAGUGGAUCCCCCGGCGCCCGGCGGCUCGAGCCCGGGUAAGUGUGAAUAGUCUGCAUGCCGCCGGGCGCCAUGCCUGCAGGUCGACUCUAGAAAACAUG,binding signal,[10],3.25 log2 enrichment (interaction score)
